Measured values reported in PubChem BioAssay (Tox21).
Inconclusive results are not listed. Where a call stands in place of a potency, no number is given. Calls of active or inactive are those of the source. Calls follow the shape of the dose curve; as a rule, active = well fitted cell-killing curve with a large enough effect in the repeat runs; inconclusive = weak or mixed curves, or effect the other way; inactive = flat fitted curve, though single readings scatter.

Test: qHTS RealTime-Glo MT Cell Viability Assay in HEK293 cells - 16 hour (AID 1224872); also: nearly all actives have a fitted effect of over 50% in size
Settings: RealTime-Glo luminescence; series mostly up to 76.8 µM
Source text: National Center for Advancing Translational Sciences [NCATS]
NIH Chemical Genomics Center [NCGC]
U.S. Environmental Protection Agency [EPA]
National Institutes of Environmental Health Sciences [NIEHS]
National Toxicology Program [NTP]
U.S. Food and Drug Administration [FDA]
Measure of cell viability is critical in the cell-base assay. Analysis of cell viability is necessary for the characterization of cell responses to cytotoxic drugs and environmental stress. A RealTime-Glo MT Cell Viability Assay to monitor cell viability in real time of continues cell culture during 40 hours of compound treatment was used to screen Tox21 10K library compounds in Hek293 cells. The RealTime-Glo MT Cell Viability Assay is a nonlytic, homogeneous, bioluminescent method to measure cell viability in real time using a simple, plate-based method. The assay involves adding NanoLuc luciferase and a cell-permeant prosubstrate to cells in culture. Viable cells reduce the proprietary prosubstrate to generate a substrate for NanoLuc luciferase. This substrate diffuses from cells into the surrounding culture medium, where it is rapidly used by the NanoLuc Enzyme to produce a luminescent signal. The signal correlates with the number of viable cells, making the assay well suited for cytotoxicity studies.
Tox21 Assay Protocol Summary:
The mixture of Hek293 cell suspension and reagents were dispensed at 600cells/6 ul/well in 1536-well tissue culture treated black solid bottom plates using a Multidrop dispenser. After the assay plates were incubated at a 37 C/5% CO2 incubator for 5 hours, 23 nL of compounds dissolved in DMSO, positive and negative controls was transferred to the assay plate by a pintool work station. The plates were incubated at 37 C for 40 hours. The luminescence intensity were measured at 0h, 8h, 16h, 24h, 32h and 40h time points using ViewLux plate reader during compound treatment.
Potency is read from the fitted curve at half-maximal effect.

Compound | Potency
C[C@H]1c2cccc(O)c2C(O)=C2C(=O)[C@]3(O)C(O)=C(C(N)=O)C(=O)[C@@H](N(C)C)[C@@H]3[C@@H](O)[C@@H]21 | inactive
Cc1ccccc1S | inactive
CC(CC1c2ccccc2CCc2ccccc21)CN(C)C (stereo not given) | inactive
Cc1c(C)c2c(c(C)c1OC(=O)CCC(=O)OCCO)CC[C@@](C)(CCC[C@H](C)CCC[C@H](C)CCCC(C)C)O2 | inactive
COc1cc(C(=O)NCCCCCC(=O)O)cc(OC)c1OC | inactive
Cc1cc(C)cc(N)c1 | inactive
C/C=C/C=C/C=O | inactive
C[C@@H](O)[C@H]1C(=O)N2C(C(=O)O)=C([C@H]3CCCO3)S[C@H]12 | inactive
CC1(C)S[C@@H]2[C@H](NC(=O)C(c3ccccc3)S(=O)(=O)O)C(=O)N2[C@H]1C(=O)O (stereo not given in full) | inactive
C=C1c2cccc(O)c2C(O)=C2C(=O)[C@]3(O)C(O)=C(C(N)=O)C(=O)[C@@H](N(C)C)[C@@H]3[C@@H](O)[C@H]12 | inactive
Cc1cccc(O)c1N | inactive
O=C1C(=O)c2ccccc2C(O)=C1C1CCC(c2ccc(Cl)cc2)CC1 (stereo not given) | inactive
OCCOCC#CCOCCO | inactive
O=[N+]([O-])c1ccc(O/N=C/c2cc(Br)c(O)c(Br)c2)c([N+](=O)[O-])c1 | 43.4 µM (active)
CC(=O)Oc1ccc([N+](=O)[O-])cc1CCl | 6.16 µM (active)
COC(=O)CCS | inactive
Nc1ncnc2c1ncn2[C@H]1CC[C@@H](CO)O1 | inactive
CC(C)=CCC1C(=O)N(c2ccccc2)N(c2ccccc2)C1=O | inactive
COc1cc(Nc2c(C#N)cnc3cc(OCCCN4CCN(C)CC4)c(OC)cc23)c(Cl)cc1Cl | 19 µM (active)
O=C(Cn1ccnc1[N+](=O)[O-])NCCO | inactive

Compound | Potency
NNC(=O)CP(=O)(c1ccccc1)c1ccccc1 | inactive
FC(F)(F)c1ccccc1Cl | inactive
C[C@@H]1CN(CCCn2c3ccccc3c3ccccc32)C[C@H](C)N1 | 26.8 µM (active)
CC[C@]1(O)C[C@H]2CN(CCc3c([nH]c4ccccc34)[C@@](C(=O)OC)(c3cc4c(cc3OC)N(C=O)[C@H]3[C@@](O)(C(=O)OC)[C@H](OC(C)=O)[C@]5(CC)C=CCN6CC[C@]43[C@@H]65)C2)C1 | inactive
CCc1ccccc1 | inactive
Cc1ccc2c(Br)cc(Br)c(O)c2n1 | inactive
C[C@]12CC[C@@H]3c4ccc(O)cc4CC[C@H]3[C@@H]1CC[C@@H]2OC(=O)CCC1CCCC1 | 49 µM (active)
C[C@H]1C[C@H](O)c2ccsc2S1(=O)=O | inactive
Oc1ccc(Cl)c2cccnc12 | inactive
Nc1cccc2c1CN(C1CCC(=O)NC1=O)C2=O (stereo not given) | inactive
O=C(O)CCC(=O)C(=O)O | inactive
CC(=O)c1ccc([N+](=O)[O-])cc1 | inactive
CC1=C(Br)C(=O)C(Br)=C/C1=C(/c1ccccc1S(=O)(=O)O)c1cc(Br)c(O)c(Br)c1C | inactive
COc1ncnc(NS(=O)(=O)c2ccc(N)cc2)c1OC | inactive
C=C1C[C@@]23CC[C@H]4[C@@](C)(CCC[C@@]4(C)C(=O)O[C@@H]4O[C@H](CO)[C@@H](O)[C@H](O)[C@H]4O)[C@@H]2CC[C@]1(O[C@@H]1O[C@H](CO)[C@@H](O)[C@H](O[C@@H]2O[C@H](CO)[C@@H](O)[C@H](O)[C@H]2O)[C@H]1O[C@@H]1O[C@H](CO)[C@@H](O)[C@H](O)[C@H]1O)C3 | inactive
Cc1ccc(Cl)c(Nc2ccccc2C(=O)O)c1Cl | inactive
O=Cc1c2ccccc2c(Cl)c2ccccc12 | inactive
CC(C)Nc1cccnc1N1CCN(C(=O)c2cc3cc(NS(C)(=O)=O)ccc3[nH]2)CC1 | inactive
CCN(CC)CCNC(=O)COc1ccc(OC)cc1 | inactive
COc1cc(C(=O)NC2CCN(C)CC2)ccc1Nc1ncc2c(n1)N(C1CCCC1)CC(F)(F)C(=O)N2C | 2 µM (active)
